# Measurements from the supplement of paper PMC6555819.
# How the values were obtained:
# Assay in all cases: PBM binding z-score (relative to random genomic background probes); higher = stronger binding; sequences stand for … in GC…GCGATTGACAGCGTAGAATGAAGG
# [1] = system: RARb homodimer (NR concentration 270 nM)
# Method in brief: (§1)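 Probes were double-stranded and carried 34-nt variable regions with direct-repeat seeds, single-nucleotide variants, half-site ablations and random human genomic background sequences, printed on custom Agilent 4×180K protein-binding microarrays. Arrays were incubated 1 h with ligand-free nuclear receptor dimers in PBS pH 7.4, 2% milk, 0.02% Triton X-100, 1 mM DTT, 0.2 mg/mL BSA and 0.4 mg/ml salmon testes DNA. Antibodies against each partner (one per run) detected binding, and scanned fluorescence was regression-normalized. Binding z-scores use the random background probes as reference.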
# [2] = system: RARg:RXRa (NR concentration 270 nM, RXRa partner concentration 90 nM)
# Method in brief: as §1
# [3] = system: RARg homodimer (NR concentration 270 nM)
# Method in brief: as §1
# [4] = system: RXRa DBDmut IVT, anti-RXR (DBD mutation: RXRa K156A/R161A, NR concentration 90 nM)
# Method in brief: as §1
# [5] = system: RXRa homodimer (NR concentration 180 nM)
# Method in brief: as §1
# [6] = system: THRa:RXRa (NR concentration 90 nM, RXRa partner concentration 90 nM)
# Method in brief: as §1
# [7] = system: THRa homodimer (NR concentration 90 nM)
# Method in brief: as §1
# [8] = system: VDR:RXRa (NR concentration 270 nM, RXRa partner concentration 90 nM)
# Method in brief: as §1
# [9] = system: VDR homodimer (NR concentration 270 nM)
# Method in brief: as §1
Sequence,PBM binding z-score [1],PBM binding z-score [2],PBM binding z-score [3],PBM binding z-score [4],PBM binding z-score [5],PBM binding z-score [6],PBM binding z-score [7],PBM binding z-score [8],PBM binding z-score [9]
TCTAGTTGGTCATAGGTCACACACTCGAAATGCG,3.67,4.2,3.58,1.63,4.58,2.68,1.47,3.19,1.63
AATGCAGGGTCATCGTAGGCCAGAGTACGCACAG,3.56,5.5,4.83,3.37,6.16,4.6,0.92,5.1,3.45
ATAAGTAGGTTATCGGGTCATTCAGTTTGCGCAT,3.12,3.44,2.43,1.57,3.55,3.29,2.93,5.16,4.49
ATCGAAAGGTCGTTAGGTGAGTATACAGAAAGGC,2.59,3.91,3.44,2.2,3.98,2.51,0.793,3.58,1.84
CCTAGCAGGCCACTCTGGGTCACTCAAGGCTTGA,2.05,1.36,1.45,0.0538,0.851,3.4,0.412,0.79,0.081
GGAACGAGGGCATTCGAGTTGAAAGCATGGCGAT,0.677,1.02,1.19,3.05,1.12,3.9,-0.523,3.59,3.1
TCATATCGGTAAATGCTAGGTGAAAGTCCGATCT,0.513,-0.0615,0.173,1.14,0.375,0.889,0.553,0.566,0.0162
CCTAGTTGGTGAAGGTCACACACGCTATAGGTAC,4.26,4.01,4.06,1.36,3.65,2.89,1.2,3.4,2.3
CCTTACGGGTCACTCCAGGTTATCGCATCGGAGT,3.25,4.44,4.23,1.07,4.36,5.13,0.863,4.2,1.57
CGTCAAAGTTCAACTAAGATAACGTAAAGCACGC,3.75,5.82,6.58,4.65,5.25,2.98,0.329,4.2,3.75
CCGGCTGGGGCATAAGGTTACCATAAGCCAGCCC,1.62,1.83,1.05,-1.59,0.983,1.93,0.912,-0.119,-0.374
GCAGACAGGTGAAACGCGGGTAACTCAGGGTGGC,0.366,0.785,0.319,-0.6,0.631,1.64,-0.533,-0.339,-0.362
CCTTACGGGTCAAGGTTATAACACGGGTGGTACG,3.35,5.02,4.89,1.1,5.42,3.06,0.539,3.51,1.41
TATACAGGGTCAAAGGCCACAGTACGAATGTCGA,3.85,6.13,5.62,3.08,7.97,3.53,1.28,5.15,3.15
ATCTCTAGGTAAGACTCAGTCCAGTGAAGAACGC,0.112,0.208,0.132,0.459,0.144,0.31,0.282,0.327,0.336
AGAACGAGGGCACGCTGAGTTGTTAGCAGAGTAG,1.16,1.85,2.11,1.95,1.55,1.73,-0.0744,1.6,1.29
TCATATAGGTAAGACAGGTGAAAGTCGGCATCTA,0.625,0.754,0.411,1.36,1.02,0.828,0.209,0.987,0.18
TCCTATAGGTAAACAGGTGAAAGTCCGTAAGTTA,0.829,0.269,0.132,1.06,0.667,0.77,0.418,0.775,0.275
TCTTGTAGATTAGCAGGTTAAGAAAGCTGGCCAA,0.292,-0.0657,-0.174,0.682,0.386,0.458,-0.511,0.63,-0.173
TCTTGTAGATCAGCAGGTTTAGAAAGCTGGCCAA,-0.607,-0.508,-0.884,0.412,-0.374,-0.307,-0.755,0.532,-0.457
CCAGACAGGGGAAAGGTAACTCAGTCTGGTACGC,0.183,0.177,-0.0948,-0.138,0.529,0.146,0.0595,-0.0821,-0.41
ACTAGCAAGCCAAGTTTGGGTCACTCAAACAAAG,1.51,0.717,0.562,-0.45,0.557,2.09,0.807,0.188,-0.115
TGGATGAGGTTATAAGATCAGGGAACGTTGCAAA,0.465,1.53,1.24,0.341,1.97,1.91,0.397,1.04,0.65
AGTCAAAGTTCATCTAGGTAAGGTAAGATATGCT,4.03,5.32,5.79,4.64,4.38,3.19,0.886,4.6,4.84
CCAGACAGCTGAGAAGGTAACTCAGCCTCGATTA,-0.378,-0.436,-0.0751,-0.0865,-0.206,-0.157,-0.306,-0.312,-0.494
CGAACTAGGTCATTGTCAGGACAGTGAATAGTAA,2.62,4.33,4.35,2.31,2.37,4.27,2.09,2.52,1.82

Sequence,PBM binding z-score [1],PBM binding z-score [2],PBM binding z-score [3],PBM binding z-score [4],PBM binding z-score [5],PBM binding z-score [6],PBM binding z-score [7],PBM binding z-score [8],PBM binding z-score [9]
TAGCCTAGGTCAGATCGGGCCAGTATCCGCTATA,2.26,2.39,3.37,-0.366,1.35,4,0.15,0.43,-0.329
TCTTGTAGATAAACAGGAGGTTAAGAAAGATCGA,0.563,0.413,0.451,0.64,0.929,0.693,-0.428,0.873,-0.0637
TAGCCTAGGACAGATCGGGCCAGTATACGCTATA,-0.402,-0.336,0.0371,-1.01,-0.257,0.511,-0.623,-0.85,-0.922
AGTCAACGTTCACTAGGTAACGTAAGATTCAGCT,0.0524,0.418,0.444,0.205,0.197,0.401,0.11,-0.186,-0.293
TATACAGGGTCAAAGGCCTGAGTACGAATGTCGA,3.17,5.49,4.87,2.89,6.3,3.28,0.678,4.53,3.41
GGAACGAGGGCAAGTTGATAGGAGAGTTTGATGG,1.61,1.72,2.08,2.4,0.681,1.27,0.249,0.886,2.23
ATCTCTAGGTAAAGGTAGTTCAGTGAATGCAAAT,0.964,0.44,0.605,0.345,0.164,1.21,0.679,1.12,1.12
GGAACGAGGGCATGCGAGTTGATAGCATGGCGAT,0.608,1.21,1.6,2.03,0.847,2.7,-0.777,2.9,1.97
CCTGCTAGGTCAATGGTCAACTAAAGCAGCTCGC,3.11,3.77,4.5,1.64,2.55,2.41,0.723,1.25,0.324
ACTAGTAGGCCAAGTTTGGGTCACTCAAACAAAG,2.48,2.53,2.16,0.0627,1.15,2.6,1.31,0.967,0.613
CCTACTGGGCCAAGGGTCATTGATTCCAATGCTC,3.11,3.67,3.31,-0.197,3.75,2.11,0.000297,3.45,1.68
TGAATGAGGTTATAAGAACAGGGAACGTTGCAAA,-0.0181,1.21,1,0.468,1.89,1.62,0.00377,0.915,0.365
TTACCAAGGTGAGCTGAGGTCGTCGATCCAACTC,1.49,1.37,1.36,-0.22,1.75,4.74,2.4,3.49,1.02
CCTTACGGGTCACTCCAGGTTTTAGCATCGGAGT,2.77,4.49,4.02,1.79,4.23,4.31,0.0902,3.47,1.74
CAAACTAGGTCATGAAAGGTCAAAGTCGAATGAC,5.55,7.46,7.78,2.45,7.87,5.19,2.21,6.73,4.05
ACTATTAGTTGAGACGAGGGCAACAGATAGGTTG,1.17,0.793,0.969,0.472,0.663,2.42,0.255,0.625,1.15
TCTTGTAGATCAACAGGAGGTTAAGCAAGATCGA,0.427,0.916,0.301,0.224,1.01,1.24,-0.612,0.529,-0.456
TTACCAAGGTGAAAGTCGTTGATCCCTCTGTAGA,0.704,0.61,0.23,0.0451,1.2,2,0.568,0.25,-0.192
GCTAGTTGGTCAGTAAAAGGTCTCACACCGGTCG,1.45,0.572,0.449,-0.133,0.172,0.0932,0.0808,-0.141,-0.174
TAGCCTAGGTCATTGGGCCTGTATAGTACGCATC,2.84,3.78,4.29,1.59,3.33,2.74,0.697,2.38,1.12
CAAACTAGGTCAGAGAGGTCAAAGTCCGTGCGTA,5.19,6.39,6.79,2.74,7.07,4.43,2.45,7.57,6.12
CAAACTAGGACAAGGTCAAAGTCGGTTTGTGCCA,3.66,4.2,3.68,2.27,4.36,3.84,2.86,4.36,3.88
CAGCCTGGGTCAGGGCCAGTATAGGAGGAACGTT,2.07,2.63,2.76,-1.29,1.51,1.09,-0.124,0.152,-0.545
AGAATGAGGTTATTAAGATCTGGGAATTGCGGTC,0.732,1.04,0.692,2.16,1.77,1.99,0.599,1.33,0.954
GCTACCAGGCCATTTGGGTCACTCAATGACGGGC,2.15,1.21,1.57,0.386,0.86,2.21,1.39,1.36,0.491
GTACCAAGGTTAATAGGTCGTTGATGAGTAGGCG,2.14,3.29,2.07,0.518,2.5,1.68,0.196,2.23,0.941
